# Experimental data published in PubChem BioAssay.
# Calls of active or inactive are those of the source.
# How the values were obtained:
# [1] = E. coli DRC41 culture turbidity changes, primary screen, E. coli filamentation inducer project, strain DRC41, OD650, 48 h (AID 1152);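 further: E. coli MC1000 strain DRC41 lacking acrAB efflux pump and sulA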; conditions: E. coli DRC41 (acrAB sulA), higher = more signal, called active from +8 up or from −8 down
# [2] = small-molecule binders of probe aLefty1, primary screen, biochemical, small-molecule microarray, 635/667 nm fluorescence (AID 1153); conditions: higher = more signal;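 further: score merges spot fluorescence with signal-to-noise ratio from the scanned slide images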
# [3] = PSAC antagonists in infected red cells, primary screen, cell-based, P. falciparum Indochina, OD700, 1 h (AID 1154); conditions: P. falciparum Indochina infected RBC osmotic lysis, higher = more signal, called active from +8 up or from −8 down
# [4] = PSAC antagonists in infected red cells, primary screen, cell-based, P. falciparum Indochina, OD700, 2 h (AID 1155);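 further: lysis reports solute entry through the parasite surface anion channel PSAC; channel blockers reduce lysis of infected cells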; conditions: P. falciparum Indochina infected erythrocytes, osmotic lysis OD700; higher = more signal, called active from +8 up or from −8 down
# [5] = osmotic lysis modulators in infected erythrocytes, primary screen, PSAC antagonist project, cell-based, P. falciparum Indochina, OD700, 3 h (AID 1156); conditions: higher = more signal, called active from +8 up or from −8 down
# [6] = PSAC antagonists in infected red cells, primary screen, cell-based, P. falciparum Indochina, OD700, 18 h (AID 1157); conditions: P. falciparum Indochina infected erythrocytes, osmotic lysis OD700, 18 h; higher = more signal, called active from +8 up or from −8 down
# [7] = modulators of S6 phosphorylation in cells, primary screen, cell-based, A549, cytoblot, luminescence, serum-stimulated (AID 1158); conditions: A549 phospho-S6 cytoblot, 5 h, higher = more signal;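 further: serum-stimulated A549 lung adenocarcinoma cells; signal is phosphorylated S6 detected by cytoblot immunostaining with HRP secondary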
# [8] = target: NADPH oxidase 2 (Homo sapiens) (UniProt P04839); test: NOX2-dependent H2O2 signal modulators, primary screen, NOX inhibitor project, cell-based, HEK293-NOX2, PMA-stimulated, Amplex Red fluorescence (AID 1159); conditions: 45 min, higher = more signal, called active from +8 up or from −8 down; further: test concentration not given here
# NADPH oxidase 2 (Homo sapiens), sequence (P04839 whole entry, looked up): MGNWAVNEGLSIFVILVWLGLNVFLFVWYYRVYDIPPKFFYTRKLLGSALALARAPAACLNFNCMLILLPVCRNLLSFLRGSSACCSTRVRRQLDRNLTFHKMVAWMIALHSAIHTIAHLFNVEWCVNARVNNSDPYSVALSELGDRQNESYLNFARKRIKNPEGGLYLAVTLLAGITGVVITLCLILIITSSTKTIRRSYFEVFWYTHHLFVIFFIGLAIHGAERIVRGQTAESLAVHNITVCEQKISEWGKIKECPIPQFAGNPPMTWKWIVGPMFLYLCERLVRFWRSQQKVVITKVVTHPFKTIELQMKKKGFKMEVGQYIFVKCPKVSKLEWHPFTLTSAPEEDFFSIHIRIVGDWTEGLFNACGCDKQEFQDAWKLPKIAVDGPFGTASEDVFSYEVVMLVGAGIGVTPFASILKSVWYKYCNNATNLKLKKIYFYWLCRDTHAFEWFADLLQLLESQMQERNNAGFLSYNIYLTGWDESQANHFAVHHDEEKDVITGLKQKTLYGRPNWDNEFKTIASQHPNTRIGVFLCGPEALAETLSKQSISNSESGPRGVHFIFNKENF
# [9] = target: NADPH oxidase 4 (Homo sapiens) (UniProt Q9NPH5); test: NOX4-dependent H2O2 signal modulators, primary screen, NOX inhibitor project, cell-based, HEK293-NOX4, tetracycline-induced, Amplex Red fluorescence (AID 1160); conditions: 45 min, higher = more signal, called active from +8 up or from −8 down
# NADPH oxidase 4 (Homo sapiens), sequence (Q9NPH5 whole entry, looked up): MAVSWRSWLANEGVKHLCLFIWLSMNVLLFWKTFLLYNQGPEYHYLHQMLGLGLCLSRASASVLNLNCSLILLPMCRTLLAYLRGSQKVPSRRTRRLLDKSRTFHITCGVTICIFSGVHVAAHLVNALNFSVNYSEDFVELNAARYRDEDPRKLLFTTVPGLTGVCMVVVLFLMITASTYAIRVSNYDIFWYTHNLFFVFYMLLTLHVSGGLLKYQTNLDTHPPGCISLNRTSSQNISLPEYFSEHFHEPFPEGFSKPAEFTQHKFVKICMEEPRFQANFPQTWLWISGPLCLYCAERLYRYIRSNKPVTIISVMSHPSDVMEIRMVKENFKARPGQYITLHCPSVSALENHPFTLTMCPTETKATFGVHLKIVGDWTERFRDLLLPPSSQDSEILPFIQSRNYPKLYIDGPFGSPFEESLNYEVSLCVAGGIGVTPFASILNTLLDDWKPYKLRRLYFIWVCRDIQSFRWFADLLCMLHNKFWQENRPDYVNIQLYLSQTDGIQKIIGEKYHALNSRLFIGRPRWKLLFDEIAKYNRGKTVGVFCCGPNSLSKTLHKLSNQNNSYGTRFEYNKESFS
# [10] = target: NADPH oxidase 5 (Homo sapiens) (UniProt Q96PH1); test: NOX5-dependent H2O2 signal modulators, primary screen, NOX inhibitor project, cell-based, HEK293-NOX5, Amplex Red fluorescence (AID 1161); conditions: HEK293-NOX5, ionomycin, 45 min, higher = more signal
# NADPH oxidase 5 (Homo sapiens), sequence (Q96PH1 whole entry, looked up): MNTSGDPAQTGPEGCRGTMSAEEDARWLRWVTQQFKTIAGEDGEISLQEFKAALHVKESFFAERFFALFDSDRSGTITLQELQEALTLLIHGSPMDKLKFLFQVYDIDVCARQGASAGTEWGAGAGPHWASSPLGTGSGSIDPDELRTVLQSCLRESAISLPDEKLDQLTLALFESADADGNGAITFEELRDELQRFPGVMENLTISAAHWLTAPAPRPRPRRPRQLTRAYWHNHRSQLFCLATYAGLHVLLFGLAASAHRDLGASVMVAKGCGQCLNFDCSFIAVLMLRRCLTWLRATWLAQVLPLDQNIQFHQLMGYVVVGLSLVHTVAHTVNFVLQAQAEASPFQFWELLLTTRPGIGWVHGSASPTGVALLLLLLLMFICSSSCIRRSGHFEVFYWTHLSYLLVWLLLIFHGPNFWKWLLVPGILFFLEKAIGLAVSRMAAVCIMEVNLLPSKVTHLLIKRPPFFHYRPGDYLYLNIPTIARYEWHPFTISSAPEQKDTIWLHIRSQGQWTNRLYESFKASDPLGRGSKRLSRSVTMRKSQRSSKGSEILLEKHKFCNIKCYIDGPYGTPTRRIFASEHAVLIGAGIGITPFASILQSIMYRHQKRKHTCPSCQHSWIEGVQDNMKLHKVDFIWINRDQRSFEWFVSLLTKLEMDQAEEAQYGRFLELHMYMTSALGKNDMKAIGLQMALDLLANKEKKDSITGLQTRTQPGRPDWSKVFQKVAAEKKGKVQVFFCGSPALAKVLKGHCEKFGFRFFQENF
# [11] = A549 cell viability effects, profiling panel, calcein-AM fluorescence, 48 h, basal (AID 1162); conditions: higher = more signal; further: test concentration not given here
# [12] = adipocyte viability effects, profiling panel, cell-based, 3T3-L1 adipocytes, calcein-AM fluorescence, 48 h, basal (AID 1163); conditions: 3T3-L1 adipocytes viability, higher = more signal; further: test concentration not given here
# [13] = HepG2 cell viability effects, profiling panel, calcein-AM fluorescence, 48 h, basal (AID 1164); conditions: higher = more signal; further: test concentration not given here
# [14] = MM1S cell viability effects, profiling panel, calcein-AM fluorescence, 48 h, basal (AID 1165); conditions: higher = more signal;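 further: viability of MM1S multiple myeloma cells under basal unstimulated conditions; test concentration not given here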
# [15] = basal RPMI8226 viability, no added stimulus, profiling panel, cell-based, calcein-AM fluorescence, 48 h, PK04 Diversity Set (AID 1166); conditions: RPMI8226 myeloma viability, higher = more signal;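 further: cells grown under basal conditions without added stimulus; test concentration not given here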
# [16] = basal HepG2 mitochondrial membrane potential changes, profiling panel, cell-based, JC-1 fluorescence, 24 h, 100 nL compound (AID 1167); conditions: higher = more signal; further: test concentration not given here
# [17] = basal 3T3-L1 adipocyte mitochondrial potential changes, profiling panel, cell-based, JC-1 fluorescence, 3T3-L1 adipocytes, 24 h, 100 nL compound (AID 1168); conditions: JC-1 mitochondrial fluorescence, higher = more signal, called active from +8 up or from −8 down; further: test concentration not given here
# [18] = basal RPMI8226 mitochondrial membrane potential changes, profiling panel, cell-based, JC-1 fluorescence, 24 h, 100 nL compound (AID 1169); conditions: RPMI8226 myeloma, JC-1 mitochondrial potential fluorescence, higher = more signal; further: test concentration not given here
# [19] = basal MM1S mitochondrial membrane potential changes, profiling panel, cell-based, JC-1 fluorescence, 24 h, 100 nL compound (AID 1170); conditions: higher = more signal; further: test concentration not given here
# [20] = A549 lung cancer cell viability effects, profiling panel, resazurin fluorescence, 24 h, PK04 Diversity Set (AID 1171); conditions: higher = more signal, called active from +8 up or from −8 down; further: test concentration not given here
Compound,z-score [1],composite z-score [2],z-score [3],z-score [4],z-score [5],z-score [6],z-score [7],z-score [8],z-score [9],z-score [10],z-score [11],z-score [12],z-score [13],z-score [14],z-score [15],z-score [16],z-score [17],z-score [18],z-score [19],z-score [20]
O=C1O[C@H](c2ccccc2)[C@H](c2ccccc2)N2[C@H]1[C@@H](C(=O)O)[C@]1(C(=O)Nc3ccc(C#CC4(O)CCCCCC4)cc31)[C@H]2c1ccccc1OCCO,0.782 (inactive),0.708,-2.1 (inactive),-0.922 (inactive),-14.7 (active),-0.743 (inactive),0.364,2.49 (inactive),-1.56 (inactive),-1.32,0.631,0.0596,-0.0165,-3.38,-4.15,-2.61,-0.521 (inactive),-0.911,-0.681,0.95 (inactive)
C=CCNC(=O)[C@H]1[C@@H]2C(=O)O[C@@H](c3ccccc3)[C@@H](c3ccccc3)N2[C@@H](c2ccc(O)cc2)[C@]12C(=O)N(C(=O)OCCOC)c1ccc(C#Cc3ccc(OC)cc3)cc12,-0.983 (inactive),0.216,2.57 (inactive),1.28 (inactive),-0.829 (inactive),0.0195 (inactive),-0.376,1.62 (inactive),0.725 (inactive),1.13,-0.98,-1.44,0.147,-1.26,-1.2,-1.62,0.202 (inactive),-0.625,-0.804,-0.0733 (inactive)
C=CCOC(=O)[C@@H]1[C@H]2C(=O)O[C@H](c3ccccc3)[C@H](c3ccccc3)N2[C@H](c2ccc(OCCOC(=O)[C@@H]3C[C@@H]4C(=O)N[C@@H](CC(C)C)C(=O)N4[C@@H]3c3ccc(O)cc3)cc2)[C@@]12C(=O)Nc1ccc(I)cc12,0.928 (inactive),1.58,1.5 (inactive),0.9 (inactive),4.25 (inactive),0.718 (inactive),0.0764,0.485 (inactive),0.64 (inactive),0.839,-0.226,0.175,-0.0024,0.26,1.31,-1.61,0.872 (inactive),-0.575,-0.925,0.595 (inactive)
CC(C)c1ccc(NN2C(C(O)C(C)c3ccccc3)C=CC3C(=O)N(c4ccccc4)C(=O)C32)cc1 (stereo not given),-1.78 (inactive),1.24,0.187 (inactive),0.433 (inactive),0.215 (inactive),0.998 (inactive),-1.44,-0.818 (inactive),-2.63 (inactive),-4.03,-0.625,-0.856,-1.03,-1.1,-1.34,-2.13,-1.75 (inactive),-0.628,-0.102,-0.868 (inactive)
C=C[C@H](OC)[C@@H](O)c1ccc(OC)c(O)c1,0.169 (inactive),-0.169,-0.258 (inactive),0.352 (inactive),-0.658 (inactive),0.207 (inactive),-0.425,-2.15 (inactive),-0.986 (inactive),-0.556,-0.107,-0.678,1.69,-0.166,-0.991,1.26,0.503 (inactive),0.5,0.443,-0.112 (inactive)
COc1cc(Cc2cc3c(c(CCc4ccccc4)n2)[Si](C(C)C)(C(C)C)O[C@H]3c2ccccc2)cc(OC)c1OC,-1.77 (inactive),0.101,-0.436 (inactive),0.356 (inactive),-3.89 (inactive),0.0416 (inactive),-0.557,1.25 (inactive),-2.98 (inactive),-3.87,-4.59,-0.515,-3.15,-3.14,-3.71,-3.44,0.0754 (inactive),-0.548,-0.663,-1.24 (inactive)
O=C(NCC(F)(F)F)[C@@H]1c2ccccc2C(=O)N(Cc2cc(C(F)(F)F)cc(C(F)(F)F)c2)[C@H]1c1ccc(CO)cc1,0.648 (inactive),0.114,2.54 (inactive),0.0323 (inactive),0.473 (inactive),0.257 (inactive),0.751,0.16 (inactive),0.746 (inactive),1.11,0.964,-0.0843,1.42,-0.202,1.07,1.95,1.36 (inactive),0.801,-0.626,0.651 (inactive)
O=C1c2ccccc2[C@@]2(Cc3ccccc3N(CC(F)(F)F)C2=O)[C@H](c2ccc(CO)cc2)N1Cc1ccccc1,-0.98 (inactive),-0.0626,-0.0567 (inactive),-0.992 (inactive),0.11 (inactive),-1.93 (inactive),2.33,-2.06 (inactive),-2.39 (inactive),-2.36,-0.293,1.21,-1.13,0.191,-2.24,-0.631,-2.33 (inactive),0.928,-1.09,-0.279 (inactive)
